# APOBEC3G inh: APOBEC3G DNA deaminase inhibitors, primary screen, biochemical, fluorescence, single-stranded DNA substrate, uHTS. recombinant A3G, ssDNA deamination FAM/TAMRA fluorescence. inhibition, % at 20 µM. hit rate 0.28% among 330,000. AID 493012, 2011;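 active = inhibition of at least 40% at 20 µM, with no more than 30% in the related APOBEC3A deaminase screen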;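 note: plate controls were DMSO wells with A3G for no effect and wells lacking A3G enzyme for full effect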
# Target sequence (Q9HC16 whole entry, looked up): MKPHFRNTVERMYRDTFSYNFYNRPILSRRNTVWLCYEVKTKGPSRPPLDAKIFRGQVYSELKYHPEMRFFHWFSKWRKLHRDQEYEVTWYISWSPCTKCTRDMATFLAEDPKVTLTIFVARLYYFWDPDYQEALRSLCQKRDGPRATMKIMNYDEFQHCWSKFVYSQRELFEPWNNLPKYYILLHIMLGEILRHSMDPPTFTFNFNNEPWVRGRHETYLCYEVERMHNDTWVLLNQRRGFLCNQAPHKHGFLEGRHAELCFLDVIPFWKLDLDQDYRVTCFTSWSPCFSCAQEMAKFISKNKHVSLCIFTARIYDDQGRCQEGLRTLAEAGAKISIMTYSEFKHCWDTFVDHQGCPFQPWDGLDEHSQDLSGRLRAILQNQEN
# PolyA inh: polyadenylation inhibitors in yeast reporter cells, primary screen, luminescence, S. cerevisiae; S. cerevisiae SKY197-pL101 polyadenylation reporter, beta-gal luminescence; efflux-impaired pdr1/pdr3 knockout yeast; score 100 = 6 SD above DMSO; activity score, % at 12 µM; hit rate 0.02% among 300,000;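 active = lowest replicate activity score at least 50, where 100 means six control SD above control mean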;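 note: yeast exposed to compound for 9 h at 30 °C; higher score means more reporter readthrough which indicates perturbed polyadenylation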
# NALP1 inh: NALP1 inflammasome inhibitors in reconstituted yeast, colorimetric, S. cerevisiae, triplicate retest | S. cerevisiae NALP1/ASC/caspase-1 growth, X-gal OD620, 72 h | inhibition, % at 10 µM | hit rate 0.61% among 280,000 | AID 2071, 2009; in the data active = inhibition mostly above about 24%, no sharp cut-off; inactive = mostly below about 32%
# APOBEC3A inh: APOBEC3A ssDNA deaminase inhibitors, primary screen, selectivity assay for APOBEC3G inhibitor project, biochemical, FAM/TAMRA oligo cleavage fluorescence; inhibition, % at 20 µM; AID 493011, 2011; hit rate 0.41% among 330,000; recombinant A3A, FAM/TAMRA ssDNA deamination fluorescence; DNA dC->dU-editing enzyme APOBEC-3A (Homo sapiens), P31941;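 active = at least 40% inhibition at 20 µM here, with at most 30% in a related deaminase screen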;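 note: plate controls were A3A with DMSO for no effect and wells lacking A3A enzyme for full effect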
# Target sequence (P31941 whole entry, looked up): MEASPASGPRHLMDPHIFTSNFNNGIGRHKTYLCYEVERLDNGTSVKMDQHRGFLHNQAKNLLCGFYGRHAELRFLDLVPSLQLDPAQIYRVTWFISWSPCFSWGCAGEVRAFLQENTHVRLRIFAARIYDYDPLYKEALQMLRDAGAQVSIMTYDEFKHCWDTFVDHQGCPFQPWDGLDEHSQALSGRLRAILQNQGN
# APOBEC3A confirm: APOBEC3A deaminase inhibitors, retest, confirmation, selectivity assay for APOBEC3G inhibitor project, biochemical, single concentration, fluorescence readout; hit rate 63% among 1,400; AID 493151, 2011; inhibition, % at 20 µM; shares compounds with APOBEC3A inh; recombinant A3A, ssDNA deaminase UDG fluorescence assay;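 active = inhibition reaching a set limit, 80% of the first screen's cutoff, at 20 µM in any replicate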;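 note: plate controls were DMSO wells with A3A for no effect and wells lacking A3A enzyme for full effect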
# UDG A3A counter: E. coli UDG inhibitors, confirmation, counter-screen for APOBEC3A inhibitor project, biochemical, single concentration, fluorescence, FAM/TAMRA oligo; shares compounds with APOBEC3A inh; UDG counterscreen, FAM/TAMRA uracil oligo fluorescence; inhibition, % at 20 µM; 1,000 tested, under 10 active; call rule not given here
# Active calls of the source: *; / = no result shown. An excerpt weighted towards active compounds, which were near 1.2% of everything screened.
SMILES,APOBEC3G inh,PolyA inh,NALP1 inh,APOBEC3A inh,APOBEC3A confirm,UDG A3A counter
COc1ccc(OCC(NS(=O)(=O)c2ccc(-n3cnnn3)cc2)C(C)C)cc1 (stereo not given),0,-5,9,-3,/,/
S=C(NCCc1ccccc1)NCc1cccc(Cl)c1,-3,-1,-2,-3,/,/
CCOc1ncccc1C(=O)NNC(=O)c1cccc(S(=O)(=O)N2CCOCC2)c1,-6,/,/,-3,/,/
CCOc1cc(/C=C(\C#N)C(=O)NCC2CCCO2)ccc1OCC(N)=O (stereo not given),13,-1,0,51*,43*,-2
O=C(c1cnn(C(=O)c2cccc(S(=O)(=O)N3CCOCC3)c2)c1)c1ccccc1O,-7,7,-8,-3,/,/
CCc1cccc(NC(=O)Cn2c3[n+](c4ccc(C(F)(F)F)cc42)CCCCC3)c1,17,2,17,62*,78*,-4
Nc1ccc2oc(CCc3ccccc3)nc2c1,-4,2,10,60*,-7,-2
COc1ccc2c(c1)[N+](C)(C)C(C)(C)C=C2C,10,5,2,56*,82*,4
CC(C)Nc1nc(NC(C)C)nc(N(C)n2cnnc2)n1,5,7,-6,41*,1,/
O=C(C1CCN(S(=O)(=O)c2ccccc2)CC1)N1CCCCC1,-1,-4,1,-4,/,/
O=C(COC(=O)/C=C/c1cccc([N+](=O)[O-])c1)Nc1cccnc1Cl,-1,/,/,-3,/,/
CCCCC1(C)OC(=O)C(=Cc2ccc(-c3ccc(Cl)c(C(=O)O)c3)o2)C(=O)O1 (stereo not given),26,25,23,55*,30*,1
NS(=O)(=O)c1cc(C(=O)OCC(=O)Nc2ccc3[nH]c(=O)[nH]c3c2)ccc1Cl,2,/,/,50*,44*,-3
Cc1ccc(Nc2nc(-c3ccc(S(=O)(=O)N4CCCC4)cc3)cs2)cc1C,-3,8,13,87*,-7,0
CN(C)c1cccc(NC2=CC(=[N+]3CCOCC3)CC(C)(C)C2)c1,18,1,10,41*,18,/
O=C(CCn1cnc2ccccc2c1=O)Nc1nc(-c2ccc(Br)cc2)cs1,1,13,22,13,/,/
O=C(Nc1ccc(NC(=O)C2CC2)cn1)c1ccccc1Cl,-2,15,23,43*,-6,-1
Cc1n(C)c2cc(Cl)ccc2[n+]1Cc1ccccc1,26,10,-38,78*,65*,-2
NC(=O)c1ccc(NC(=O)COC(=O)c2ccc3c(c2)OCO3)cc1,-10,/,/,-5,/,/
Cc1ccc(Cl)cc1N1CCN(c2cccc[n+]2C)CC1,24,15,36,46*,26,/
CCN(CC)CCCN=C1N[C@@H](c2cccc(F)c2)C(C(=O)OC)=C(C)N1Cc1ccccc1,15,/,/,46*,82*,0
CCN1/C(=C/c2cccc[n+]2C)Sc2ccc(OC)cc21,15,-11,19,53*,87*,-2
COC(=O)C1=C(C)N(Cc2ccccc2)C(=NCc2ccccc2)N[C@H]1c1cccc(F)c1,-2,-2,30,25,/,/
CCOc1ccc(OC(=O)c2cccc(S(=O)(=O)N3CCN(C)CC3)c2)cc1,6,-9,/,60*,18,/
Cc1nc(SCCOc2ccc(F)cc2)c2ccccc2n1,15,1,-23,51*,76*,6
SMILES,APOBEC3G inh,PolyA inh,NALP1 inh,APOBEC3A inh,APOBEC3A confirm,UDG A3A counter
CC1(C)CC(C(N)=S)CCO1 (stereo not given),0,-5,2,0,/,/
CNC(=O)CN(C1CCCCC1)S(=O)(=O)c1ccc(OC)c(Cl)c1,17,1,/,44*,15,/
Cc1ccc(C(C)NC(=O)c2cc3cc(Br)ccc3oc2=N)cc1 (stereo not given),-12,-12,14,-4,/,/
O=C(NCc1ccccc1Cl)C1CCN(S(=O)(=O)c2cccs2)CC1,2,7,-2,-3,/,/
Cc1nc(CNC(=O)C2CCC(=O)N(CCc3ccc(Cl)cc3)C2)sc1C (stereo not given),-5,28,2,-4,/,/
COc1ccc(S(=O)(=O)N(CC(=O)NC(C)C)Cc2ccccc2)cc1,-1,-15,3,5,/,/
CCOC(=O)C1(CCOc2ccccc2)CCN(C(=O)CCSC)CC1,/,-5,/,/,/,/
N#C/C(=C\c1ccc(Cl)cc1)c1nc(-c2ccco2)cs1,14,3,35,41*,28,/
C/C(=N/Nc1ccccc1C(=O)O)c1cccs1,-5,18,-2,-7,/,/
CCOc1ccc2c(c1)[N+](C)(C)C(C)(C)C=C2C,18,-9,-10,78*,70*,-2
O=C(CCc1ccccc1)Nc1ccc(S(=O)(=O)NC2=NCCCCC2)cc1,-2,/,/,1,/,/
Cc1nn(Cc2ccccc2Cl)c(C)c1C(=O)N(C)CC(=O)Nc1cccc(F)c1,-5,/,/,-4,/,/
O=C(CN1C(=O)S/C(=C\c2ccc(-c3cc(C(=O)O)ccc3Cl)o2)C1=O)Nc1ccc2c(c1)OCO2,-3,/,-48,50*,3,4
Cc1c(C)c(C)c(S(=O)(=O)NCCc2ccncc2)c(C)c1C,-7,8,13,-3,/,/
Cc1cc(C)cc(N(C(=O)c2csnn2)C(C(=O)NC(C)(C)C)c2cccs2)c1 (stereo not given),-4,8,8,68*,-4,1
COc1ccc(/C=C(\NC(=O)c2ccccc2)C(=O)OC[C@@H]2CCC[N+]3(C)CCCCC23)cc1OC (stereo not given in full),11,7,-1,67*,67*,4
CC1=CC(C)(C)[N+](C)=CN1c1ccccc1,15,2,31,57*,70*,4
c1ccc(Sc2cccc3ccccc23)c(CNC2=NCCN2)c1,18,-53,78*,58*,75*,2
CN1CCN(c2ccc(S(=O)(=O)N3CCCCC3)cc2NC(=O)Cc2c(F)cccc2Cl)CC1,-2,-7,/,46*,36*,0
